Activity calls are given as the source filed them.
Columns and labels:
Albumin (Bos taurus) = Albumin (Bos taurus) (UniProt P02769); assay: compounds binding labelled BSA control protein – biochemical, small-molecule microarray, Alexa647 label, 635/667 nm fluorescence, artefact control for SMM control protein annotation, profiling panel (AID 1118); settings: BSA-A647 binding, fluorescence 635 nm, higher = more signal;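 further: score merges 667 nm emission intensity and signal-to-noise per printed compound spot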
Sequence of Albumin (Bos taurus) (P02769 whole entry, looked up): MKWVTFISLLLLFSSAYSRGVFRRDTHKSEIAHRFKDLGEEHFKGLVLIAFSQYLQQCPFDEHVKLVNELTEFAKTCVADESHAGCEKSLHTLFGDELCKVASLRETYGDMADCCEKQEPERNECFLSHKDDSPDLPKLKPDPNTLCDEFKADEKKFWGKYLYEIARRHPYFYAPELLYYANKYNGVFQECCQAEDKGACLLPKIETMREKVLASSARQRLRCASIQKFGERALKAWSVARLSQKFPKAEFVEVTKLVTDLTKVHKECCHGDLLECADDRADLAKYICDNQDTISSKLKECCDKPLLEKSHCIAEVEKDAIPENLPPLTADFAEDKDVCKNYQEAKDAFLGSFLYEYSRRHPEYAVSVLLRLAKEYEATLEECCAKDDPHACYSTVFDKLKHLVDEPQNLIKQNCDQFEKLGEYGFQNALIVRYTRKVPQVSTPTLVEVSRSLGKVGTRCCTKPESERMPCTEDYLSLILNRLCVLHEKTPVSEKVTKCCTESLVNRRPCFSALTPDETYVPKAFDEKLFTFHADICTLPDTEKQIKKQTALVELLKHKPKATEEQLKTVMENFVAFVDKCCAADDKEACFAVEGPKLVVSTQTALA

[1] = probe aXIP binding to arrayed compounds – biochemical, NeuroSMM set, 635/667 nm fluorescence, primary screen (AID 1119); settings: small-molecule microarray, higher = more signal, called active from +8 up or from −8 down;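 further: probe is the protein aXip251-270 applied at 1 µg/mL to compound-printed slides; binding of probe to printed compounds measured as 667 nm fluorescence plus signal to noise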
[2] = probe aNOTCH3 binding on compound microarray – biochemical, small-molecule microarray, 635/667 nm fluorescence, primary screen (AID 1120); settings: higher = more signal;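 further: probe is a biotin-tagged antibody raised against NOTCH3 rather than NOTCH3 protein; score merges spot fluorescence near 667 nm with spot signal to noise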
[3] = probe aNOTCH2 binding on compound microarray – biochemical, small-molecule microarray, 635/667 nm fluorescence, primary screen (AID 1121); settings: higher = more signal;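 further: score merges feature fluorescence read at 667 nm with its signal to noise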
[4] = biological target: Carbonic anhydrase 2 (Homo sapiens) (UniProt P00918); assay: compounds binding carbonic anhydrase 2 – biochemical, small-molecule microarray, Alexa647-labelled CAII, profiling panel (AID 1122); settings: CAII-A647 binding fluorescence, higher = more signal
[5] = COS7 lysate on small-molecule microarray, probe aHis, 635 nm (AID 1123); settings: COS7 cell lysate, fluorescence, higher = more signal;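 further: z-score combines 667nm fluorescence intensity with signal-to-noise per printed compound spot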
[6] = probe aLAP1 signal on lysate-treated microarray – cell lysate, small-molecule microarray, COS7 lysate, primary screen (AID 1124); settings: probe aLAP1, fluorescence, higher = more signal;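 further: lysate comes from COS7 cells expressing LAP1 and is applied at 0.3 µg/mL; score merges spot fluorescence near 667 nm with signal-to-noise over triplicate slides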
Sam68 (KHDRBS1) = assay: compounds binding KHDRBS1 protein – biochemical, small-molecule microarray, 635 nm fluorescence, primary screen (AID 1125); settings: higher = more signal;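 further: score merges 667 nm channel intensity with signal to noise over triplicate slides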
[7] = test system: Chordin-like protein 2 (CHRDL2); assay: compounds binding chordin-like 2 – biochemical, small-molecule microarray, 635 nm fluorescence, primary screen (AID 1126); settings: fluorescence 635 nm, higher = more signal;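 further: printed compound slides probed with Chrdl2 protein at 4 µg/mL for 1 h at 4 C; score merges 667 nm emission intensity with signal to noise over three replicate slides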
[8] = biological target: Concanavalin-A (Canavalia ensiformis) (UniProt P02866); assay: compounds binding concanavalin A lectin – biochemical, small-molecule microarray, Alexa647 label, 635 nm, artefact control for SMM control protein annotation, primary screen (AID 1127); settings: ConA-A647 binding fluorescence, higher = more signal;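 further: z combines 667 nm emission intensity with signal-to-noise across three replicate slides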
Sequence of Concanavalin-A (Canavalia ensiformis) (P02866 whole entry, looked up): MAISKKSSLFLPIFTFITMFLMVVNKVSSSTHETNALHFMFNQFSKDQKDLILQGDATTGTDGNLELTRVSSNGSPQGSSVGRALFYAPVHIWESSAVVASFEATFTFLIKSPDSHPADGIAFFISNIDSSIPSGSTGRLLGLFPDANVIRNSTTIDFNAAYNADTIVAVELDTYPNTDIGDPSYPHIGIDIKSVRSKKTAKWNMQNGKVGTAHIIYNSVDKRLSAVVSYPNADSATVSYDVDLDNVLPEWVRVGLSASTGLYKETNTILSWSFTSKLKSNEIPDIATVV

| SMILES | composite z-score (Albumin (Bos taurus)) | composite Z-score [1] | composite z-score [2] | composite z-score [3] | composite z-score [4] | composite z-score [5] | composite z-score [6] | composite z-score (Sam68 (KHDRBS1)) | composite z-score [7] | composite z-score [8] |
| --- | --- | --- | --- | --- | --- | --- | --- | --- | --- | --- |
| COC(=O)C(CC#Cc1ccc2c(c1)[C@]1(C(=O)N2)[C@H](C(=O)Nc2nc3ccccc3s2)[C@H]2C(=O)O[C@H](c3ccccc3)[C@H](c3ccccc3)N2[C@@H]1c1ccc(OCCO)cc1)C(=O)OC | 0.942 | 0.0898 (inactive) | 0.178 | -0.0209 | 0.553 | 2.29 | 1.04 | 1.3 | 0.517 | 1.12 |
| O=C1NC(=O)C2C1C=CC(C(O)c1ccccn1)N2Nc1ccc(Cl)cc1Cl (stereo not given) | 1.02 | 0.222 (inactive) | 0.0773 | 0.0554 | 0.815 | 3.23 | 0.048 | 0.25 | -0.44 | 0.786 |
| CC(C)(C)OC(=O)CC[C@]1(C(=O)N2CCCCC2)COC(c2ccc(OCCCO)cc2)=N1 | 0.939 | 1.28 (inactive) | 0.286 | 0.0341 | 0.862 | 2.68 | 1.05 | 1.14 | -0.538 | 1.11 |
| COc1ccc(CCNC(=O)[C@@]2(Cc3ccccc3I)c3ccccc3C(=O)N(Cc3ccccc3Cl)[C@H]2c2ccc(CO)cc2)cc1 | -0.41 | 1.24 (inactive) | 0.385 | 0.111 | 0.731 | 1.34 | 0.529 | 0.576 | -0.311 | 0.555 |
| Cc1ccc(F)cc1S(=O)(=O)N[C@@H]1CCN(Cc2cccc3[nH]ccc23)C1 | -0.864 | -1.15 (inactive) | 0.0749 | -0.154 | 0.708 | -0.339 | 0.136 | 0.289 | 1.23 | 0.249 |
| CCN(CC)c1ccc(N2CC=CC34O[C@@H]5C=CCCOC(=O)C5[C@H]3C(=O)N(CCO)[C@@H]4C2=O)cc1 (stereo not given in full) | 0.0715 | -0.296 (inactive) | -0.341 | -0.158 | 0.898 | -0.724 | 0.624 | -0.661 | -0.414 | -2.06 |
| CC=CC(O)C1C=CC2C(=O)NC(=O)C2N1Nc1ccccn1 (stereo not given) | 0.456 | 0.289 (inactive) | -0.0362 | -0.112 | 0.463 | 0.717 | 0.654 | 0.463 | 1.04 | 0.855 |
| C=C(COC)C(=O)CC[C@H](OC(C)=O)c1ccc(OCCO)cc1 | -0.0592 | -0.308 (inactive) | -0.0362 | -0.0971 | 0.549 | 0.523 | 2.46 | 0.666 | 0.569 | 0.488 |
| COCCOC(=O)N1C(=O)[C@@]2(c3cc(C#CC4(O)CCCCCC4)ccc31)[C@H](C(=O)N1CCN(c3ncccn3)CC1)[C@H]1C(=O)O[C@H](c3ccccc3)[C@H](c3ccccc3)N1[C@@H]2c1ccccc1OCCO | -0.22 | 0.572 (inactive) | 0.22 | -0.0826 | 0.384 | 0.506 | -0.176 | 1.26 | 0.902 | 1.13 |
| Nc1cc(Br)ccc1C(=O)O | 0.235 | 2.13 (inactive) | 0.0026 | -0.117 | 0.18 | -0.12 | -0.0137 | 0.213 | -0.079 | 0.713 |
| CCOC(=O)C1=C[C@@H](c2ccccc2)N(S(=O)(=O)c2ccc(C)cc2)[C@H]1c1ccccc1 | 0.612 | 0.185 (inactive) | 0.0636 | -0.022 | 0.0593 | -0.136 | 0.326 | 0.582 | 0.512 | 0.759 |
| COc1cccc(/C=C(\C#N)C(=O)Nc2c(C)n(C)n(-c3ccccc3)c2=O)c1 | 0.998 | -0.359 (inactive) | -0.053 | -0.0454 | 0.767 | 0.366 | -0.0921 | 0.949 | -0.194 | 1.14 |
| COC(=O)[C@@]1(Cc2ccccc2)[C@H]2c3cc(C(=O)N(C)C)n(CCn4cc([N+](=O)[O-])nc4C)c3C[C@H]2CN1C(=O)c1ccccc1 | 0.89 | 0.0327 (inactive) | 0.16 | -0.0254 | 0.888 | 2.56 | 0.697 | 1.1 | -0.113 | 0.526 |
| CC(C)CNC(=O)[C@@]1(C)c2ccccc2C(=O)N(Cc2cc(C(F)(F)F)cc(C(F)(F)F)c2)[C@H]1c1ccc(CO)cc1 | 0.184 | 0.635 (inactive) | -0.242 | -0.111 | 0.72 | 0.79 | -0.205 | 0.108 | -0.307 | 0.0758 |
| [N-]=[N+]=NCc1ccccc1[C@@H]1OC(c2ccc(OCCCO)cc2)=N[C@]1(Cc1ccccc1N=[N+]=[N-])C(=O)NCCN1CCOCC1 | 0.741 | 0.215 (inactive) | 0.202 | -0.0219 | 0.828 | 2.14 | 1.01 | 1.31 | 0.32 | 0.863 |
| COCCOC(=O)N1C(=O)[C@@]2(c3cc(C#CC4=CCCCC4)ccc31)[C@H](C(=O)N1CCCCCCC1)[C@H]1C(=O)O[C@H](c3ccccc3)[C@H](c3ccccc3)N1[C@@H]2c1ccc(OCCO)cc1 | -0.0202 | 0.196 (inactive) | 0.677 | 0.0424 | 0.399 | 0.387 | 0.722 | 0.865 | 0.652 | 1.11 |
| CC(C)c1ccc(NN2C(C(O)Cc3ccccc3)C=CC3C(=O)N(c4ccccc4)C(=O)C32)cc1 (stereo not given) | 0.999 | 0.221 (inactive) | 0.428 | 0.0383 | 0.751 | 2.65 | 0.0643 | 1.31 | -0.209 | 1.14 |
| COC(=O)C(CC#Cc1ccc2c(c1)[C@]1(C(=O)N2)[C@H](c2ccc(OCCO)cc2)N2[C@H](c3ccccc3)[C@H](c3ccccc3)OC(=O)[C@H]2[C@@H]1C(=O)N1CCN(c2ncccn2)CC1)C(=O)OC | 0.621 | 0.434 (inactive) | 0.176 | 0.0296 | 0.62 | 1.71 | 0.832 | 1.3 | 0.441 | 1.16 |
| CN(C)CCCCNC(=O)[C@H]1C[C@H]2C(=O)N[C@@H](CCCC[N+](C)(C)C)C(=O)N2[C@H]1c1ccc(O)cc1 | -0.165 | 0.261 (inactive) | -0.208 | 0.2 | 0.716 | -0.287 | 0.106 | -0.863 | -0.187 | 0.343 |
| C=C[C@@H](C)[C@@H](OC(=O)Nc1ccc(SC)cc1)c1ccc(OCCO)cc1 | 0.743 | 0.939 (inactive) | 0.221 | -0.0814 | 0.715 | 1.07 | 0.248 | 0.87 | -0.506 | 1.1 |
| CN(C)CCCC[C@@H]1NC(=O)[C@@H]2C[C@H](C(=O)O)[C@H](c3cccc(OCCO)c3)N2C1=O | 0.0812 | 0.627 (inactive) | -0.0914 | -0.116 | 0.198 | 0.491 | -0.0644 | -0.936 | 0.217 | 0.567 |

Source: PubChem BioAssay
